# Biological target: HOXC9 (Homo sapiens, UniProt P31274 178-260, R193K)
# Experiment: PBM; 200 nM protein, PBS
# Settings: dsDNA, one strand shown
# Sequence of HOXC9 (P31274 178-260 R193K): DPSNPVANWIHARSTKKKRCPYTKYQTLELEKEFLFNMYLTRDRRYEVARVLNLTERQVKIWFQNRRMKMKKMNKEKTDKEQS
row,Sequence,binding signal
1,ATCGTAAA,"12.6 upbm affinity estimate (log intensity, higher = more binding, comparable within an allelic series)"
2,GTCGTAAA,"13 upbm affinity estimate (log intensity, higher = more binding, comparable within an allelic series)"
3,GCTATAAA,"12.7 upbm affinity estimate (log intensity, higher = more binding, comparable within an allelic series)"
4,CTCATAAA,"12.6 upbm affinity estimate (log intensity, higher = more binding, comparable within an allelic series)"
5,CTATTAAA,"12.7 upbm affinity estimate (log intensity, higher = more binding, comparable within an allelic series)"
6,ATAAAACA,"12.5 upbm affinity estimate (log intensity, higher = more binding, comparable within an allelic series)"
7,ACAATAAA,"12.7 upbm affinity estimate (log intensity, higher = more binding, comparable within an allelic series)"
8,ACATAAAA,"12.9 upbm affinity estimate (log intensity, higher = more binding, comparable within an allelic series)"
9,ATCATAAA,"12.7 upbm affinity estimate (log intensity, higher = more binding, comparable within an allelic series)"
10,CTATAAAA,"12.8 upbm affinity estimate (log intensity, higher = more binding, comparable within an allelic series)"
11,CTAATAAA,"12.6 upbm affinity estimate (log intensity, higher = more binding, comparable within an allelic series)"
12,GTTTATTA,"12.6 upbm affinity estimate (log intensity, higher = more binding, comparable within an allelic series)"
13,CCCTCACC,"9.56 upbm affinity estimate (log intensity, higher = more binding, comparable within an allelic series)"
14,CGCCACCG,"9.64 upbm affinity estimate (log intensity, higher = more binding, comparable within an allelic series)"
15,AATAAAAA,"12.5 upbm affinity estimate (log intensity, higher = more binding, comparable within an allelic series)"
16,ATTTTATG,"13 upbm affinity estimate (log intensity, higher = more binding, comparable within an allelic series)"
17,GCCATAAA,"12.9 upbm affinity estimate (log intensity, higher = more binding, comparable within an allelic series)"
18,CCTTGCAG,"9.67 upbm affinity estimate (log intensity, higher = more binding, comparable within an allelic series)"
19,GTCATAAA,"13.1 upbm affinity estimate (log intensity, higher = more binding, comparable within an allelic series)"
20,ATCGTTAA,"12.5 upbm affinity estimate (log intensity, higher = more binding, comparable within an allelic series)"

row,Sequence,binding signal
1,CCGCCTGC,"9.49 upbm affinity estimate (log intensity, higher = more binding, comparable within an allelic series)"
2,GTCGTTAA,"12.6 upbm affinity estimate (log intensity, higher = more binding, comparable within an allelic series)"
3,TCGTAAAA,"13 upbm affinity estimate (log intensity, higher = more binding, comparable within an allelic series)"
4,TCATAAAA,"12.9 upbm affinity estimate (log intensity, higher = more binding, comparable within an allelic series)"
5,CTCGTAAA,"12.7 upbm affinity estimate (log intensity, higher = more binding, comparable within an allelic series)"
6,CATTAAAA,"12.6 upbm affinity estimate (log intensity, higher = more binding, comparable within an allelic series)"
7,CCATAAAA,"13.3 upbm affinity estimate (log intensity, higher = more binding, comparable within an allelic series)"
8,CATTAAAC,"12.6 upbm affinity estimate (log intensity, higher = more binding, comparable within an allelic series)"
9,CATAAAAG,"12.7 upbm affinity estimate (log intensity, higher = more binding, comparable within an allelic series)"
10,AATTTTAT,"12.6 upbm affinity estimate (log intensity, higher = more binding, comparable within an allelic series)"
11,ACCATAAA,"12.7 upbm affinity estimate (log intensity, higher = more binding, comparable within an allelic series)"
12,ATAATAAA,"12.7 upbm affinity estimate (log intensity, higher = more binding, comparable within an allelic series)"
13,CATAAAAC,"13 upbm affinity estimate (log intensity, higher = more binding, comparable within an allelic series)"
14,CCTAGGGC,"9.53 upbm affinity estimate (log intensity, higher = more binding, comparable within an allelic series)"
15,ATTTATGA,"12.6 upbm affinity estimate (log intensity, higher = more binding, comparable within an allelic series)"
16,TCGTTAAA,"12.4 upbm affinity estimate (log intensity, higher = more binding, comparable within an allelic series)"
17,TAATAAAA,"13.1 upbm affinity estimate (log intensity, higher = more binding, comparable within an allelic series)"
18,ACTATAAA,"12.5 upbm affinity estimate (log intensity, higher = more binding, comparable within an allelic series)"
19,CATAAAAA,"13 upbm affinity estimate (log intensity, higher = more binding, comparable within an allelic series)"

# Biological target: HOXA2 (Homo sapiens, UniProt O43364 129-215, R185K)
# Experiment: PBM; 200 nM protein, PBS
# Settings: dsDNA, one strand shown
# Sequence of HOXA2 (O43364 129-215 R185K): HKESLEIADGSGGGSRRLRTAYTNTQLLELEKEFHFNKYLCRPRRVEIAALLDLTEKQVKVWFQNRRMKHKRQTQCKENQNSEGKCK
row,Sequence,binding signal
1,CGCCACCG,"10.5 upbm affinity estimate (log intensity, higher = more binding, comparable within an allelic series)"
2,ATCGTTAA,"13.1 upbm affinity estimate (log intensity, higher = more binding, comparable within an allelic series)"
3,CCTAGGGC,"10.4 upbm affinity estimate (log intensity, higher = more binding, comparable within an allelic series)"

# Biological target: HOXD13 (Homo sapiens, UniProt P35453 263-343)
# Experiment: PBM; 200 nM protein, PBS
# Settings: dsDNA, one strand shown
# Sequence of HOXD13 (P35453 263-343): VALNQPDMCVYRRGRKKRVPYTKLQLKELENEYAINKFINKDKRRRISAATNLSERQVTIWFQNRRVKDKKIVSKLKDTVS
row,Sequence,binding signal
1,ATCGTAAA,"12.1 upbm affinity estimate (log intensity, higher = more binding, comparable within an allelic series)"
2,GTCGTAAA,"12.3 upbm affinity estimate (log intensity, higher = more binding, comparable within an allelic series)"
3,GCTATAAA,"12 upbm affinity estimate (log intensity, higher = more binding, comparable within an allelic series)"
4,CTCATAAA,"12.5 upbm affinity estimate (log intensity, higher = more binding, comparable within an allelic series)"
5,CTATTAAA,"12 upbm affinity estimate (log intensity, higher = more binding, comparable within an allelic series)"
6,ATAAAACA,"11.9 upbm affinity estimate (log intensity, higher = more binding, comparable within an allelic series)"
7,ACAATAAA,"12.1 upbm affinity estimate (log intensity, higher = more binding, comparable within an allelic series)"
8,ATCATAAA,"11.8 upbm affinity estimate (log intensity, higher = more binding, comparable within an allelic series)"
9,CTATAAAA,"12.4 upbm affinity estimate (log intensity, higher = more binding, comparable within an allelic series)"
10,CTAATAAA,"12.3 upbm affinity estimate (log intensity, higher = more binding, comparable within an allelic series)"
11,GTTTATTA,"12 upbm affinity estimate (log intensity, higher = more binding, comparable within an allelic series)"
12,CGCCACCG,"9.56 upbm affinity estimate (log intensity, higher = more binding, comparable within an allelic series)"
13,ATTTTATG,"11.8 upbm affinity estimate (log intensity, higher = more binding, comparable within an allelic series)"
14,GCCATAAA,"11.9 upbm affinity estimate (log intensity, higher = more binding, comparable within an allelic series)"
15,GTCATAAA,"12.1 upbm affinity estimate (log intensity, higher = more binding, comparable within an allelic series)"
16,TCGTAAAA,"12.3 upbm affinity estimate (log intensity, higher = more binding, comparable within an allelic series)"
17,TCATAAAA,"12.2 upbm affinity estimate (log intensity, higher = more binding, comparable within an allelic series)"
18,CTCGTAAA,"12.7 upbm affinity estimate (log intensity, higher = more binding, comparable within an allelic series)"
19,CCATAAAA,"12.3 upbm affinity estimate (log intensity, higher = more binding, comparable within an allelic series)"
20,CATAAAAG,"11.8 upbm affinity estimate (log intensity, higher = more binding, comparable within an allelic series)"
21,ACCATAAA,"12 upbm affinity estimate (log intensity, higher = more binding, comparable within an allelic series)"
22,ATAATAAA,"11.8 upbm affinity estimate (log intensity, higher = more binding, comparable within an allelic series)"
23,CATAAAAC,"12 upbm affinity estimate (log intensity, higher = more binding, comparable within an allelic series)"
24,ATTTATGA,"12 upbm affinity estimate (log intensity, higher = more binding, comparable within an allelic series)"
25,TCGTTAAA,"12 upbm affinity estimate (log intensity, higher = more binding, comparable within an allelic series)"
26,TAATAAAA,"12.1 upbm affinity estimate (log intensity, higher = more binding, comparable within an allelic series)"
27,ACTATAAA,"12 upbm affinity estimate (log intensity, higher = more binding, comparable within an allelic series)"
28,CATAAAAA,"11.8 upbm affinity estimate (log intensity, higher = more binding, comparable within an allelic series)"

# Biological target: HOXC10 (Homo sapiens, UniProt Q9NYD6 254-340, K271E)
# Experiment: PBM; 200 nM protein, PBS
# Settings: dsDNA, one strand shown
# Sequence of HOXC10 (Q9NYD6 254-340 K271E): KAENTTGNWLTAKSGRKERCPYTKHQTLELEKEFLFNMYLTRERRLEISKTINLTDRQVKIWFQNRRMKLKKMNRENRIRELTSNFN
row,Sequence,binding signal
1,ATCGTAAA,"12.1 upbm affinity estimate (log intensity, higher = more binding, comparable within an allelic series)"
2,GTCGTAAA,"12.7 upbm affinity estimate (log intensity, higher = more binding, comparable within an allelic series)"
3,GCTATAAA,"11.4 upbm affinity estimate (log intensity, higher = more binding, comparable within an allelic series)"
4,CTCATAAA,"11.8 upbm affinity estimate (log intensity, higher = more binding, comparable within an allelic series)"
5,CTATTAAA,"11.8 upbm affinity estimate (log intensity, higher = more binding, comparable within an allelic series)"
6,ATAAAACA,"11.6 upbm affinity estimate (log intensity, higher = more binding, comparable within an allelic series)"
7,ACAATAAA,"11.7 upbm affinity estimate (log intensity, higher = more binding, comparable within an allelic series)"
8,ACATAAAA,"12 upbm affinity estimate (log intensity, higher = more binding, comparable within an allelic series)"
9,ATCATAAA,"11.8 upbm affinity estimate (log intensity, higher = more binding, comparable within an allelic series)"
10,CTATAAAA,"11.7 upbm affinity estimate (log intensity, higher = more binding, comparable within an allelic series)"
11,CTAATAAA,"11.9 upbm affinity estimate (log intensity, higher = more binding, comparable within an allelic series)"
12,GTTTATTA,"11.6 upbm affinity estimate (log intensity, higher = more binding, comparable within an allelic series)"
13,CCCTCACC,"9.96 upbm affinity estimate (log intensity, higher = more binding, comparable within an allelic series)"
14,AATAAAAA,"11.9 upbm affinity estimate (log intensity, higher = more binding, comparable within an allelic series)"
15,ATTTTATG,"12.1 upbm affinity estimate (log intensity, higher = more binding, comparable within an allelic series)"
16,GCCATAAA,"11.8 upbm affinity estimate (log intensity, higher = more binding, comparable within an allelic series)"

# From paper PMC11006913
